Source: PubChem (National Center for Advancing Translational Sciences (NCATS))
RORgamma inh – ROR gamma (mouse) transcription inhibition; Potency, µM (top dose mostly 53.6 µM), inactives show top-dose activity change, negative = inhibition, hits mostly inhibitors; hit rate 5.4% among 310,000; Drosophila S2 Gal4-RORgamma UAS-luciferase reporter, 20 h; note: potency is the fitted concentration of half-maximal effect; % is set by controls: 0 for no effect and ±100 for the full control effect; nearly all actives have a fitted effect of over 60% in size
Target sequence (P51450 whole entry, looked up, the tested form may be a part): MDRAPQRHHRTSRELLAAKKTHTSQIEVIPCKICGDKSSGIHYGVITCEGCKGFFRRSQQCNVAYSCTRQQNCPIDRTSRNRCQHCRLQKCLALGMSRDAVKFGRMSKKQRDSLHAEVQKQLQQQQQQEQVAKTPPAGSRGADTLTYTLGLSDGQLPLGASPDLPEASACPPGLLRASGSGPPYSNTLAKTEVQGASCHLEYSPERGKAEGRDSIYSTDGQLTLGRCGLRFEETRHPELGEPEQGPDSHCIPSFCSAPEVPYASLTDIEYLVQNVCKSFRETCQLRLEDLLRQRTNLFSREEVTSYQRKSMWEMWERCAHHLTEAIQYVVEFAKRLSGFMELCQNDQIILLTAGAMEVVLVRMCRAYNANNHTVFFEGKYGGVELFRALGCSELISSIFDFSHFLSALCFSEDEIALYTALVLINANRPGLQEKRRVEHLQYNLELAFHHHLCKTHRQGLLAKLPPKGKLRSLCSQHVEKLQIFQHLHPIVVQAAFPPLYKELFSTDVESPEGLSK
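Compounds are pin-transferred onto Drosophila Schneider cells expressing a copper-inducible Gal4–ROR gamma transactivation domain fusion. After 1 hr, copper sulfate is added to 700 uM final; luciferase is read 20 hr later.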
CtBP-E1A inh – inhibitors of CtBP/E1A interaction; AID 651724; hit rate 0.49% among 340,000; AlphaScreen GST-E1A/His-CtBP binding, 1536-well; active compounds read low; activity change, % (concentration not given with the values); in the data active = activity change below about -65%; inconclusive = mostly about -30% to -63%; note: % is set by controls: 0 for no effect and ±100 for the full control effect
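In 5 uL wells, 23 nL compound meets equimolar GST-E1A and His-CtBP (5X stock 125 nM each) for 2 h, 37 °C. Beads (5X, 50 ug/mL) then 1 h, 37 °C, dark.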
Gal4-VP16 FLuc – inhibits Gal4-VP16 luciferase reporter, ROR gamma counter-screen | Drosophila S2 Gal4-VP16 UAS-luciferase, luminescence, 20 h | Potency, µM (titrated, usually from 53.6 µM), for the others: at the top dose activity, negative = inhibition, usual class: inhibitors | hit rate 3.5% among 310,000 | AID 2546;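 note: Gal4-VP16 expression switched on by copper sulfate through the metallothionein promoter; potency is the fitted concentration of half-maximal effect; % is set by controls: 0 for no effect and ±100 for the full control effect; nearly all actives have a fitted effect of over 50% in size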
CBFb-RUNX1 inh – inhibitors of human CBF-beta and RUNX1 interaction; Q01196+Q13951; AlphaScreen CBFb-His/RUNX1-biotin binding, biochemical; Potency, µM (highest dose often 59.8 µM), for inactives: top-dose activity, negative = inhibition, hits mostly inhibitors; 230,000 tested, under 10 active; AID 1477; note: % of control where 0% means no effect
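Compounds were screened at multiple concentrations against a preformed CBF-beta(His)/RUNX1(biotin) complex (30 nM of each) for 15 min at room temperature, followed by 90 min with nickel and streptavidin beads and AlphaScreen reading.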
MBNL1 CUG block – MBNL1-poly(CUG) RNA binding inhibition; hit rate 0.036% among 280,000; AID 2675; TR-FRET MBNL1-His/biotin-(CUG)12 binding, 665/545 ratio; Q9NR56; Potency, µM (titrated, usually from 57.5 µM), for the others: at the top dose activity change, negative = inhibition, hits mostly inhibitors; active = well fitted inhibition curve with a large enough effect in the signal ratio, with a control signal flat, not every such curve was filed as active; inconclusive = small, poorly fitted or top-dose-only effect, or effect the other way, or a change in a side signal; inactive = no such curve, though single readings can be large or run the other way; the % refers to the signal ratio; note: potency is the fitted concentration of half-maximal effect; % is set by controls: 0 for no effect and ±100 for the full control effect
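Ratiometric TR-FRET (665 over 545 nm, excitation 340 nm) tracks disruption of MBNL1-His/biotin-(CUG)12 complex after 60 min at room temperature, with compounds at 92 nM to 58 uM final.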
Six1-Eya2 blk – inhibitors of human Six1/Eya2 interaction | Q15475+O00167 | AlphaScreen GST-Six1/His-Eya2 binding, biochemical; active compounds read low | activity change, % (no concentration beside the values) | hit rate 0.56% among 360,000; in the data active = activity change below about -65%; inconclusive = mostly about -30% to -63%; note: % is set by controls: 0 for no effect and ±100 for the full control effect
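Homogeneous AlphaScreen proximity assay pairing GST-Six1 with His-tagged Eya2 (added as 5X mix: 250 nM and 500 nM) in 50 mM Tris pH 8.0, 300 mM NaCl, 1 mM TCEP. Glutathione donor and nickel acceptor beads; 1 h, 37 °C, dark.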
An asterisk follows results filed as active; ? = inconclusive; / = not tested or not shown; [ ] = another dose, or the depositor's remark. Hits are enriched below; roughly 5.5% of the tested compounds scored in any of these assays. Unless noted, calls come from the whole dose curve; as a rule, active = well fitted curve in the direction sought with a large enough effect; inconclusive = small, poorly fitted or top-dose-only effect, or another doubt; inactive = no such curve, though single readings can be large; an effect the other way counts as inactive or inconclusive.

SMILES | RORgamma inh | CtBP-E1A inh | Gal4-VP16 FLuc | CBFb-RUNX1 inh | MBNL1 CUG block | Six1-Eya2 blk
O=C(CNC(=O)c1ccco1)N/N=C/c1cc(Br)ccc1O | 8.91µM* | -85.7* | 11.2µM* | / | 25.7% | -96.5*
Fc1ccccc1-c1csc(=Nc2cccnc2)n1CC1CCCO1 (centres undefined) | ? | -16.7 | 7.08µM* | 0.0% | 2.1% | 1.6
CCc1ccccc1NC(=O)CNC(=O)c1ccc(-n2cncn2)c([N+](=O)[O-])c1 | / | 7.1 | / | / | / | 4.4
CC(=O)c1ccc(OCc2cc(C(=O)NC3CCCCC3)no2)cc1 | -39.1% | -15.7 | 8.7% | / | -1.2% | -9.9
CC(C)CN(C(=O)c1ccc(S(=O)(=O)N2CCOCC2)cc1)C1CCS(=O)(=O)C1 (centres undefined) | / | 13.6 | / | / | / | 3.9
C#CCn1c(=NC(=O)CSC(C)=O)sc2cc(F)ccc21 | 2.51µM* | -2.1 | -28.6% | 5.2% | -8.8% | -0.5
CNC(=S)N1N=C(c2ccc(C)cc2)CC1c1ccc(OC)cc1 (centres undefined) | 11.2µM* | -9.9 | -29.3% | -8.2% | 42.0% | -13.6
CCN[C@@H]1CN(CCCOC)S(=O)(=O)c2sc(S(N)(=O)=O)cc21 | 11.5%[2.98 µM] | / | 0.5%[17 µM] | -5.3%[21.7 µM] | / | /
O=c1c2ccccc2[nH]c(=S)n1CCCN1CCOCC1 | ? | 6.1 | -8.9% | 8.6% | 3.5% | 3.5
Cc1ccc(CN2C(=O)C(C)Nc3ncnc(N4CCN(c5ccccn5)CC4)c32)cc1 (centres undefined) | / | -2.6 | / | / | / | -7.4
O=C(NC1CCCCC1)C(c1cccnc1)N(C(=O)CCl)c1cccc(Cl)c1 (centres undefined) | 12.6µM* | 9.6 | ? | 0.3% | 0.2% | 2.1
COc1ccc(CCNC(=S)Nc2cc(C)ccc2C)cc1 | 20.9% | 0.6 | -1.7% | -12.1% | 5.5% | -10.4
O=C(Nc1ccc2c(c1)OCO2)Nc1ccc2c(c1)OCO2 | -13.6% | -11.8 | 0.4% | -6.0% | 1.0% | -3.1
COc1ccc(NC(=O)CS(=O)(=O)Cc2ccccc2)c([N+](=O)[O-])c1 | 1.7% | -2.6 | -14.9% | / | ? | 1.1
COc1ccc(C(=O)/C=C/c2ccc(OC)cc2OC)c(O)c1 | 0.794µM* | -22.8 | 21.4% | -22.4% | -2.2% | 4.8
CCNC(=S)N=Nc1c(O)[nH]c2ccc(C(C)C)cc12 | 2.82µM* | ? | 7.08µM* | ? | 7.4% | ?
COc1ccc(C2/C=C\CN(S(=O)(=O)c3ccc(C)cc3)C(Cc3ccccc3)C(=O)N2Cc2ccc(F)cc2)cc1 (centres undefined) | 10µM* | / | -10.6% | 12.5% | / | /
Cc1cc(-c2n[nH]c(=S)n2/N=C/c2c[nH]c3ccccc23)n[nH]1 | 8.0% | -22.4 | -3.4% | -8.1% | / | -9.6
O=C(O)c1ccc(NCc2ccc3c(c2)OCO3)cc1 | 3.98µM* | -1.2 | 1.26µM* | 3.6% | -3.4% | 7.0
O=C(NC(=S)N1CCCCC1)c1csc([N+](=O)[O-])c1 | 0.355µM* | 0.2 | 1.12µM* | 0.2% | ? | 1.0
CN1CCN(C(=S)NC(=O)c2ccco2)CC1 | 3.55µM* | 7.2 | 14.1µM* | -6.9% | 2.8% | 0.0
C=C1CC[C@@H]2[C@](C)(CO)[C@H](O)CC[C@@]2(C)[C@@H]1C/C=C1/C(=O)OCC1O (some centres undefined) | / | 7.2 | / | / | / | -0.4
Cc1cc(C2C(C#N)=C(N)Oc3n[nH]c(C)c32)c(C)s1 (centres undefined) | 10µM* | 0.0 | 11.2µM* | -0.8% | 7.4% | 4.0
COc1ccc(C(=O)NC(=S)Nc2cccnc2)cc1Cl | 10µM* | -0.8 | -7.8% | / | -4.0% | -1.8
Cc1cccc(OCCCCCn2ccnc2)c1 | ? | -0.4 | 9.3% | -4.4% | -23.1% | -1.4
CCOc1cc(/C=C2/C(=N)N3C=CSC3=NC2=O)ccc1OCCCOc1ccccc1C | -71.2% | 7.4 | ? | 10.4% | 15.3% | 0.1
[O-]/C(=C(\C(=S)Nc1cccc2ccccc12)[n+]1ccccc1)c1ccc2c(c1)OCCO2 | 12.6µM* | 0.1 | ? | -1.3% | 16.3% | -9.1
CCN(CC)C(=O)c1ccc2c(=O)n(Cc3cccc(Br)c3)c(=S)[nH]c2c1 | 7.08µM* | / | 12.6µM* | / | 17.8% | 6.3
O=C(c1cccc(F)c1)N1CCC[C@@]2(CCN(Cc3nccs3)C2)C1 | -16.8% | / | 12.7% | / | / | /
